# In the library only some 3.1% were active in any assay of this set; here they are far more common.
# uPA generation = qHTS for Inhibitors of Cell Surface uPA Generation | 330,000 compounds, 0.31% hits | Potency, µM (titrated, usually from 38.3 µM), for inactives: at the highest dose activity change, negative = inhibition, hits mostly inhibitors | cell surface uPA generation assay, qHTS; active means well fitted inhibition curve with a large enough effect; inconclusive means small, poorly fitted or top-dose-only effect; inactive means no such curve, though single readings can be large or run the other way; tested in mouse RAW 264.7 cells; further: potency means the concentration at half of the fitted maximal effect; on the % scale 0 is the no-effect control and ±100 the full control effect; nearly all actives have a fitted effect of over 55% in size
# PLK1 PBD inh = qHTS for Inhibitors of PLK1-PDB (polo-like kinase 1 - polo-box domain): Primary Screen; Plk1 PBD binding of FITC phosphopeptide, fluorescence polarization; Potency, µM, for inactives: max response, negative = inhibition, most hits filed as inhibitors; 360,000 compounds, 2.8% hits; further: potency means the concentration at half of the fitted maximal effect; series mostly up to about 57 µM; on the % scale 0 is the no-effect control and ±100 the full control effect; nearly all actives have a fitted effect of over 65% in size
# TSG101-PTAP inh = qHTS Assay for Iinhibitors of HIV-1 Budding by Blocking the Interaction of PTAP/TSG101. AID 493005, 2010. 340,000 tested, under 10 active. Tumor susceptibility gene 101 protein (Homo sapiens), Q99816. Potency, µM (highest dose often 115 µM), without a hit: at the highest dose activity change, negative = inhibition, actives largely listed as inhibitors. Fluorescence polarization, FITC-PTAP peptide / Tsg101 binding; active means well fitted inhibition curve with a large enough effect in the main read-out, with a control signal flat, not every such curve was filed as active; inconclusive means small, poorly fitted or top-dose-only effect, or effect the other way, or a change in a side signal; inactive means no such curve, though single readings can be large or run the other way; further: potency means the concentration at half of the fitted maximal effect; % of control where 0% means no effect
#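 Tsg101 binding domain (10 uM final) was mixed with compound and a FITC-labeled PTAP peptide (50 nM final) in HEPES pH 7.5 buffer with NaCl, Tween 20, EDTA and TCEP; fluorescence polarization was read after 20 min at r.t.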
# TSHR antagonist = Antagonists of the Thyroid Stimulating Hormone Receptor: HTS campaign | TSHR-expressing cells, TSH-stimulated cAMP HTRF, 2 h; active compounds read low | activity change, negative = inhibition, % at 11.5 µM | 330,000 compounds, 0.2% hits;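 active means activity change below a set negative limit, meaning inhibition stronger than a set level, cut at about -70% in these data; inconclusive means activity change between two set negative limits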; further: on the % scale 0 is the no-effect control and ±100 the full control effect
# Target sequence (P16473 whole entry, looked up): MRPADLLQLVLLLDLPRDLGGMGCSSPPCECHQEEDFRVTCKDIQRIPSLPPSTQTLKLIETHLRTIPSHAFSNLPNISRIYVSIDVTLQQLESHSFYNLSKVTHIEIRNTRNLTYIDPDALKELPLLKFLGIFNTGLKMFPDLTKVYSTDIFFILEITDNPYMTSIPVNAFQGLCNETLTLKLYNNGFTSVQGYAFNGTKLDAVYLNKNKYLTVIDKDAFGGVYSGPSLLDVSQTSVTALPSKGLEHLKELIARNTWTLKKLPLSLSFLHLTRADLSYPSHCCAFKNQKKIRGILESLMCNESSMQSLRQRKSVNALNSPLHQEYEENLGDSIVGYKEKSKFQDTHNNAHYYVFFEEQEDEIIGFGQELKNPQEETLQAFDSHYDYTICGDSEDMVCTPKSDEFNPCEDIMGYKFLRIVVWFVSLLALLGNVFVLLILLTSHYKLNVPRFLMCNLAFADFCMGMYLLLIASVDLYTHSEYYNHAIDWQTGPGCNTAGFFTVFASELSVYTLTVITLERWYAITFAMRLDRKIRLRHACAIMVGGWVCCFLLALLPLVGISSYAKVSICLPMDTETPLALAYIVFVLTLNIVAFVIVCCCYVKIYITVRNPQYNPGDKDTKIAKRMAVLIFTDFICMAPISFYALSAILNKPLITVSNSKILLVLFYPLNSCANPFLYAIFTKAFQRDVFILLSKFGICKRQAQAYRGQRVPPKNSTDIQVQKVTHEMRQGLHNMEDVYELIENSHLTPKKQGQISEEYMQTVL
#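 Antagonism was scored as loss of TSH-driven cAMP in TSHR cells, stimulated with 4nM TSH (EC80) for 2 hours at 37 deg C and detected by homogeneous HTRF competition immunoassay.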
# VDR inhibitor = Inhibitors of the vitamin D receptor (VDR): qHTS; Vitamin D3 receptor (Homo sapiens), P11473; VDR-SRC2-3 peptide fluorescence polarization, 2 h; Potency, µM, for the others: max response, negative = inhibition, usual class: inhibitors; 400,000 compounds, 0.93% hits; further: potency means the concentration at half of the fitted maximal effect; on the % scale 0 is the no-effect control and ±100 the full control effect
#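 After 23 nl compound addition and a short centrifugation, plates sat for 2 hours at ambient temperature; polarization of fluorescence then indicated loss of VDR binding to peptide SRC2-3.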
# VDR confirm = qHTS for Inhibitors of the vitamin D receptor (VDR): Hit Validation in Primary Screen. shares compounds with VDR inhibitor. VDR-coactivator inhibition assay, qHTS confirmation. Potency, µM, usual class: inhibitors. 840 compounds, 89% hits. AID 602199, 2012; further: potency means the concentration at half of the fitted maximal effect
# VDR FP = qHTS for Inhibitors of the vitamin D receptor (VDR): Hit Validation using a Fluorescein Assay. 840 compounds, 48% hits. VDR-coactivator binding, fluorescein fluorescence polarization. Potency, µM (titrated, usually from 57.1 µM), inactives show top-dose activity change, negative = inhibition, most hits filed as inhibitors. AID 602200, 2012. shares compounds with VDR inhibitor; further: potency means the concentration at half of the fitted maximal effect
# VDR bla = qHTS for Inhibitors of the vitamin D receptor (VDR): Hit Validation using a Beta-Lactamase Assay. shares compounds with VDR inhibitor. 840 compounds, 23% hits. Potency, µM (top dose mostly 46.1 µM), for inactives: top-dose activity change, negative = inhibition, actives largely listed as inhibitors. AID 602202, 2012. VDR beta-lactamase reporter cells, FRET ratio; cells co-treated with VDR agonist LG190178; further: potency means the concentration at half of the fitted maximal effect; on the % scale 0 is the no-effect control and ±100 the full control effect
# VDR viability = qHTS for Inhibitors of the vitamin D receptor (VDR): Hit Validation using a Cytotoxicity Assay; cytotoxicity counter-screen, cell viability, qHTS; 840 compounds, 18% hits; shares compounds with VDR inhibitor; Potency, µM (series often up to 48.3 µM), for inactives: at the highest dose activity change, negative = cytotoxicity, most hits filed as cytotoxic;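 further: potency means the concentration at half of the fitted maximal effect; plate controls were DMSO for no effect and high-concentration cycloheximide for full effect; nearly all actives have a fitted effect of over 75% in size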
# * marks the source's active call; other numbers are inactive results; ? = inconclusive; / = no result given. Unless noted, the call rests on the fitted dose curve; in most records, active means well fitted curve in the direction sought with a large enough effect; inconclusive means small, poorly fitted or top-dose-only effect, or another doubt; inactive means no such curve, though single readings can be large; an effect the other way counts as inactive or inconclusive.
SMILES,uPA generation,PLK1 PBD inh,TSG101-PTAP inh,TSHR antagonist,VDR inhibitor,VDR confirm,VDR FP,VDR bla,VDR viability
O=[N+]([O-])c1ccc(C2=Nn3c(Cn4nnc5ccccc54)nnc3SC2)cc1,-5.1%,5.32µM*,-4.5%,-5.9,?,?,8.91µM*,-1.3%,?
COc1ccc(O)c(/C=C2/SC(=S)N(Cc3ccccc3)C2=O)c1,-3.2%,-5.7%,?,15.3,?,/,/,/,/
Cc1ccc(NC(=O)Cn2c(=O)n(-c3ccc(CC(=O)NCC4CCCO4)cc3)c(=O)c3ccccc32)cc1 (centres undefined),/,/,/,/,-3.8%,/,/,/,/
COc1ccccc1-n1cc(-c2ccc(C)cc2)[nH]c1=S,-15.4%,-5.6%,-0.9%,3.3,-12.8%,/,/,/,/
Cc1ccc(C(=O)NCC(=O)NCCCc2ccccc2)s1,1.6%,4.3%,-0.7%,-35.0,-7.1%,/,/,/,/
CN(CCO)c1cc(Sc2nc3ccccc3s2)c2nonc2c1[N+](=O)[O-],/,1.89µM*,-8.2%,-18.1,25.1µM*,6.7*,3.55µM*,?,3.16µM*
CO[C@]12CC(COC(=O)c3cncc(Br)c3)CN(C)[C@@H]1Cc1cn(C)c3cccc2c13 (some centres undefined),/,/,/,/,4.1%,/,/,/,/
Cc1cc(C)cc(NC(=O)Cn2c(=O)n(-c3ccc(C)c(C)c3)c(=O)c3oc4ccccc4c32)c1,/,/,/,/,-8.1%,/,/,/,/
c1ccc(OCc2nn3c(Cn4nnc5ccccc54)nnc3s2)cc1,-7.2%,11.9µM*,-6.9%,7.0,?,22.4*,8.91µM*,2.5%,-14.2%
N#Cc1ccccc1C[C@H](N)C(=O)NC[C@H]1O[C@@H](n2ccc(N)nc2=O)[C@H](O)[C@@H]1O,/,2.6%,/,/,/,/,/,/,/
COc1ccc(C(=O)N(Cc2ccc(N(C)C)cc2)Cc2ccco2)cc1Cl,/,/,/,/,5.5%,/,/,/,/
COc1ccccc1CNC(=O)c1sc2nc3n(c(=O)c2c1C)CCC3,/,/,/,/,4.7%,/,/,/,/
CCN(CC(=O)Nc1ccc(OC)cc1)C(=O)c1ccc2ccccc2c1,0.0%,4.8%,-0.5%,12.1,-4.6%,/,/,/,/
CCc1nnc(SCc2cccc(Cl)c2)c2cc3sccc3n12,/,/,/,/,4.2%,/,/,/,/
Cc1ccc(CC(=O)NNC(=O)c2ccncc2)cc1C,3.8%,11.9µM*,-4.2%,0.8,79.4µM*,26.7*,28.2µM*,20.9%,2.9%
O=C(Oc1ccccc1/C=C\C(=O)c1cc2ccccc2o1)c1cccc(F)c1,-8.1%,-13.0%,-2.4%,-1.6,28.2µM*,10.6*,?,?,?
CC(=O)N1CCCc2cc(S(=O)(=O)N3CCC(C(=O)Nc4cccc(Cl)c4C)CC3)ccc21,/,/,/,/,15.7%,/,/,/,/
O=C(/C=C/c1ccccc1Cl)Nc1ccccc1,-7.1%,1.4%,-2.4%,-13.1,10.8%,/,/,/,/
N#CCCn1c(=O)c(-c2ccccc2)nc2cnc(N3CCNCC3)nc21,/,/,/,/,2.1%,/,/,/,/
CCOC(=O)N1C(=O)[C@@](CC)(c2ccccc2)N1C(=O)OCC,-19.2%,13.4µM*,-2.7%,17.1,79.4µM*,21.2*,-22.8%,5.4%,?
COc1ccc(N2CCN(C(=O)CCc3nnc4ccc(N5CCC(C)CC5)nn34)CC2)cc1,-22.8%,0.4%,4.0%,-9.7,-0.7%,/,/,/,/
COc1cc(/C=C/C(=O)c2ccc(F)cc2)cc(OC)c1OC,-7.6%,-7.5%,-0.5%,7.6,31.6µM*,21.2*,?,?,?
CS(=O)(=O)c1ncc(Cl)c(C(=O)N(Cc2ccc(Cl)cc2)Cc2ccco2)n1,/,/,/,/,25.1µM*,2.82*,3.55µM*,16.4µM*,18.9µM*
N#Cc1ccc(/C=C/C(=O)c2cccnc2)cc1,?,?,-4.4%,-13.1,11.2µM*,8.44*,?,?,?
O=C(NCc1ccccc1Cl)c1ccc2nc([C@H]3C[C@H](O)[C@@H](CO)O3)[nH]c2c1,/,-15.0%,/,/,/,/,/,/,/
SMILES,uPA generation,PLK1 PBD inh,TSG101-PTAP inh,TSHR antagonist,VDR inhibitor,VDR confirm,VDR FP,VDR bla,VDR viability
Cc1onc(-c2ccccc2)c1C(=O)Nc1nnc(COc2ccc(Cl)cc2)s1,-2.3%,1.34µM*,-3.8%,-27.2,20µM*,6.7*,?,-5.1%,-18.2%
O=C(/C=C/c1ccccc1Cl)NNC(=O)c1ccncc1,-6.4%,2.6%,-1.0%,7.5,8.6%,/,/,/,/
Cc1cc(C)c2c(=O)n(CC(=O)N3CCC(Cc4ccccc4)CC3)sc2n1,/,/,/,-2.9,/,/,/,/,/
CN1C(=O)C(Cl)(Cl)C(=O)c2ccccc21,-17.5%,11.9µM*,7.4%,4.2,3.98µM*,3.36*,?,2.9%,-0.9%
COC(=O)c1ccccc1COc1cccn2c(N(C)CC3CC3)c(C)nc12,/,-8.7%,/,/,/,/,/,/,/
Cc1cccc(CS(=O)(=O)c2ncc(Cl)c(C(=O)Nc3nnc(C(C)C)s3)n2)c1,-2.8%,?,3.0%,-73.7*,8.91µM*,5.97*,3.55µM*,8.2µM*,13µM*
COc1ccc(CC(=O)Nc2sc3c(c2C(=O)Nc2ccccc2)CCCCC3)cc1,/,/,/,/,10.0%,/,/,/,/
Fc1cccc(Cl)c1CNc1ccc(N2CCCC2)cc1,2.0%,21.2µM*,-3.2%,-8.4,50.1µM*,11.9*,12.6µM*,-15.8%,?
Cc1ccc(CS(=O)(=O)c2ncc(Cl)c(C(=O)Nc3nnc(C(C)C)s3)n2)cc1,-1.9%,?,2.7%,?,12.6µM*,6.7*,3.16µM*,9.2µM*,18.4µM*
CCOc1ccc(-c2nc(S(=O)(=O)c3ccccc3)c(NC)o2)cc1,4.4%,2.7%,2.0%,18.0,6.5%,/,/,/,/
CCc1nnc(NC(=O)[C@@H]2CCCN2C(=O)c2cccs2)s1,/,/,/,/,6.4%,/,/,/,/

# Assay outcomes from PubChem.
